Screens (PubChem)
Shown are actives, neighbours in structure and some others; about 6.8% of the full set was active somewhere.
PMK inhibit = blocks S. pneumoniae phosphomevalonate kinase; purified PMK, PK/LDH-coupled NADH absorbance 340 nm; inhibition, % at 10 µM; hit rate 0.49% among 65,000;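 active = top-ranked compounds by inhibition in the single 10 µM screen, taking a fixed number of the strongest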;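 note: 0% = full reaction with DMSO carrier and 100% = background rate without enzyme reaction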
Spn DPM-DC inh = blocks S. pneumoniae diphosphomevalonate decarboxylase; purified DPM-DC, PK/LDH coupled NADH fluorescence; calls only at 10 µM; hit rate 0.49% among 65,000; AID 556;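 active = the 320 compounds with the highest percent inhibition in the single-dose primary screen, excluding strongly autofluorescent ones, cut at about 32% in these data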;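 note: kinetic rate of NADH fluorescence loss reporting ADP formed by the decarboxylase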
NADH coupling = blocks coupling enzymes of NAD/NADH assays; coupled PK/LDH NADH assays, four targets; IC50, µM (highest dose often 10 µM), for the others: at the highest dose inhibition; hit rate 0.02% among 65,000; AID 774;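 active = single-dose screening hits from any of four coupled enzyme assays that gave an IC50 when retested across doses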;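 note: the DPM-DC format reads NADH fluorescence rather than 340 nm absorbance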
MK inhibit = inhibitors of Streptococcus pneumoniae mevalonate kinase; purified MK, PK/LDH-coupled NADH absorbance 340 nm; inhibition, % at 10 µM; hit rate 0.48% among 65,000; AID 555;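 active = ranked among the strongest by inhibition in the single 10 µM screen, a fixed top-ranked set picked for dose follow-up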
Abs 340nm = compounds absorbing at 340 nm. compound absorbance at 340 nm, fold over control. fold change at 10 µM. 65,000 tested, under 10 active. AID 708;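 active = at 10 µM dose, initial 340 nm absorbance at least 2 fold that of control wells; inactive = change under 2 fold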;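 note: initial absorbance extrapolated from kinetic A340 decline of NADH oxidation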
Autofluor 339 = intrinsic fluorescence of library compounds, ex339/em460 – biochemical, MLSMR library, data from DPM-DC assay, artefact control, profiling panel; hit rate 5.5% among 65,000; compound autofluorescence, ex339/em460 nm, NADH buffer; hits give high values; 1 = no-compound wells, NADH background; AID 709; fluorescence fold increase at 10 µM;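 active = at 10 µM, mean starting fluorescence two-fold or more over control wells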;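 note: signal is the first read of a kinetic run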
* = called active by the depositor; i = inactive; x = no result given; + = active, no number.

SMILES | PMK inhibit | Spn DPM-DC inh | NADH coupling | MK inhibit | Abs 340nm | Autofluor 339
CCOC(=O)C1CCCN(Cc2ccccc2OCC)C1 (centres undefined) | 0 | i | 14% | 41* | 1.1 | 1.1
CC(=O)C1=C(O)C(=O)N(c2nnn(C)n2)C1c1cccs1 (centres undefined) | 0 | i | 0% | 1 | 1.1 | 1.1
CCCCn1cnc2c(cnn2-c2ccc(F)cc2)c1=O | 13 | i | 6% | 5 | 0.98 | 1.1
Cc1cc(-c2cccs2)n[nH]1 | 0 | i | 1% | 0 | 1.1 | 1.1
CCOC(=O)c1cnn2c(C)cc(-c3ccc(F)cc3)nc12 | 5 | x | 3% | 0 | 1.1 | 2.2*
Cn1c(=O)n(Cc2ccccc2)c(=O)c2c1nc(NCC1CCCO1)n2Cc1ccccc1 (centres undefined) | 4 | i | 2% | 0 | 0.99 | 1
CCCCCNC(=O)CCCCn1c(=O)[nH]c2cc(OCC)c(OCC)cc2c1=O | 6 | i | 5% | 9 | 1 | 2.1*
Cc1nc2c(c(=O)n1CCC(C)C)c1nc3ccccc3nc1n2Cc1ccc2c(c1)OCO2 | 3 | i | 2% | 2 | 1.1 | 1.3
COc1ccccc1-n1nnnc1SCc1cc2c(cc1Br)OCO2 | 0 | i | 1% | 1 | 1 | 1
Cc1cc(C)c2cc(CN(CCO)C(c3nnnn3Cc3ccc(F)cc3)C(C)C)c(=O)[nH]c2c1 (centres undefined) | 0 | i | 0% | 0 | 1.1 | 1.3
Cc1ccc(C)c(NC(=O)CSc2nnc(-c3ccncc3)n2N)c1 | 0 | i | 0% | 0 | 1 | 1
COc1ccc(-c2cn3ccccc3n2)cc1OC | 4 | x | 10% | 16 | 1 | 4*
CN(C)CCN(C)Cc1ccc2c(c1)Cc1ccccc1-2 | 0 | i | 1% | 4 | 1 | 1.1
CC(=O)c1cc2c(cc1NC(=O)CSc1nc3ccccc3o1)OCO2 | 7 | i | 15% | 11 | 1 | 2.4*
CN(C)C=Nc1c(Br)cc(Br)c2nonc12 | 7 | i | 6% | 11 | 1 | 0.97
COc1cccc(NC(=O)Cn2c(SCC(=O)N3CCOCC3)nc3ccccc32)c1 | 3 | i | 4% | 9 | 1 | 1.1
CCC(=O)n1nc(NCc2ccccc2OC)nc1NCc1ccccc1OC | 9 | i | 4% | 3 | 1 | 1.1
Nc1ccccc1-c1nc2ccccc2[nH]1 | 7 | x | 7% | 7 | 1.1 | 3.8*
Cc1ccc(CC23CN4CCN(CC(C4)C2O)C3)c(C)c1 (centres undefined) | 0 | i | 3% | 12 | 0.99 | 1
Cn1c(SCc2ccc3c(c2)OCO3)nnc1-c1ccccc1 | 16 | i | 2% | 4 | 1 | 1
Cc1ccc2nc3c(cc(C#N)c(=O)n3CC3CCCO3)c(=O)n2c1 (centres undefined) | 14 | x | 11% | 8 | 1.1 | 3.8*
Cc1csc2ncc(C(=O)NCc3ccco3)c(=O)n12 | 9 | i | 14% | 6 | 1.1 | 3.8*
COc1ccc(-c2nc3n(c(=O)c2C#N)CCCS3)cc1 | 0 | i | 8% | 5 | 1.1 | 2*
COc1ccccc1N1CCN(c2nc(N)c(C#N)c(CC#N)c2C#N)CC1 | 4 | i | 7% | 7 | 1.1 | 1.1
Cc1cccc(OCC(O)Cn2c(-n3nc(C)cc3C)nc3c2c(=O)[nH]c(=O)n3C)c1 (centres undefined) | 11 | + | 19% | 13 | 0.98 | 2.9*
SMILES | PMK inhibit | Spn DPM-DC inh | NADH coupling | MK inhibit | Abs 340nm | Autofluor 339
COc1cc(OC)cc(-n2c3nc4ccccc4nc3c3c(=O)n(CC4CCCO4)cnc32)c1 (centres undefined) | 10 | i | 7% | 11 | 1.1 | 1.3
Cc1nc(CNS(=O)(=O)c2ccc3c(c2)OCCO3)cs1 | 11 | i | 2% | 5 | 1 | 1
O=c1c(-c2nc3ccccc3o2)c2oc3ccccc3n2c2ccccc12 | 7 | x | 4% | 0 | 1.1 | 5*
COc1ccc(-c2nc(C#N)c(NC(C)C)o2)cc1 | 6 | x | 3% | 0 | 1.1 | 2.3*
CCN1CCN(c2cc(C)c3cc(NC(=O)c4ccncc4)ccc3n2)CC1 | 2 | i | 2% | 3 | 1.1 | 1.1
CC(C)OC(=O)CC(=O)CSc1nc2c(cc1C#N)CCC2 | 18 | x | 13% | 8 | 1 | 3.7*
CCOC(=O)c1sc(Nc2nc3c(OC)cccc3s2)nc1C | 10 | + | 9% | 0 | 1 | 2.2*
Cc1cc(=O)n(CCc2ccccc2)c(O)c1C#N | 0 | i | 2% | 6 | 1.1 | 1.2
